SARS PLpro yeast: inhibitors of SARS-CoV papain-like protease in yeast; S. cerevisiae expressing SARS-CoV PLpro, growth rescue; Potency, µM (series often up to 32.9 µM), for inactives: top-dose activity, positive = growth rescue, most hits filed as activators; actives 0.19% (n = 330,000); calls by dose curve; also: 0% is about no effect; nearly all actives have a fitted effect of over 55% in size
Sm TGR inh: inhibitors of Schistosoma mansoni thioredoxin glutathione reductase; actives 3% (n = 360,000); AID 485364; Potency, µM (titrated, usually from 114 µM), for the others: top-dose activity change, negative = inhibition, usual class: inhibitors; purified TGR, DTNB reduction, TNB absorbance 405 nm; active = well fitted inhibition curve with a large enough effect; inconclusive = small, poorly fitted or top-dose-only effect; inactive = no such curve, though single readings can be large or run the other way; also: % is scaled to controls: 0 for no effect and ±100 for the full control effect; nearly all actives have a fitted effect of over 60% in size
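First, TGR (20 nM dispensed) and NADPH were mixed with compound. Second, a 15 min room-temperature incubation followed. Third, further NADPH and then DTNB were added to start the reaction. Finally, TNB absorbance was monitored kinetically.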
Numbers without * were called inactive; ? = inconclusive; / = no result shown; [ ] = another dose, or the depositor's remark. Hits are enriched below; roughly 3% of the tested compounds scored in any of these assays. Potency is read from the fitted curve at half-maximal effect.

SMILES	SARS PLpro yeast	Sm TGR inh
CCC(=O)NC(c1ccco1)c1cc(Cl)c2cccnc2c1O (stereo not drawn)	-6%	0%[57.1 µM]
Cc1ccccc1-n1c2nc(=O)[nH]c(=O)c-2cc2c(Cl)cccc21	/	-6%
COc1ccc(-c2cc(=O)oc3cc(O)ccc23)cc1	-2%	1%
CN(C)CCCn1c(=O)n(Cc2ccco2)c(=O)c2c3c(sc21)CCCCC3	1%	35µM*
CN1C(=O)CC(Sc2ccccc2C(=O)O)C1=O (stereo not drawn)	-3%	?
COc1ccc(/C=C/C(=O)NC(=S)Nc2ccc(S(=O)(=O)Nc3cc(C)on3)cc2)cc1	7%	-29%
COc1cc2c(cc1OC)C(COc1ccc3c(C)cc(=O)oc3c1)N(C(=O)c1ccccc1C)CC2 (stereo not drawn)	/	-9%
CCc1ccc(C2CC(=O)N3CN(c4ccccc4)CSC3=C2C#N)cc1 (stereo not drawn)	-1%	35µM*
COc1cc(CN2CCC(C(=O)NC3CCCC3)CC2)cc(OC)c1O	-2%	8.9µM*
Cc1ccc(CN2CCc3nc(SCC(=O)Nc4cccc(C)c4C)[nH]c(=O)c3C2)cc1	/	-8%
COC(=O)c1sc(N2C(=O)c3oc4ccccc4c(=O)c3C2c2ccc(O)cc2)nc1C (stereo not drawn)	/	-10%
NS(=O)(=O)c1ccc(NC(=S)NCc2ccccc2)cc1	15%	-23%
CCCCCCCCCC(=O)O	-1%	/
COc1cc(/C=N/Nc2cccc(C)c2)cc(Br)c1O	-4%	45µM*
O=C(C[n+]1cn(C(F)F)c2ccccc21)c1ccc(OC(F)F)cc1	-2%	7.1µM*
Cc1onc(C(=O)Nc2cccnc2Cl)c1[N+](=O)[O-]	1%	-21%
O=[N+]([O-])/C(C(Cl)=C(Cl)Cl)=C(\Sc1ccccc1)N1CCCCC1	-1%	13µM*
O=C(Cn1nc(-c2ccco2)ccc1=O)Nc1ccc(Br)cc1	2%	?
Cc1nc2c(C(=O)NCCCN(CC(C)C)CC(C)C)cnn2c(C)c1Cc1c(F)cccc1Cl	/	12%
Cc1ccc(S(=O)(=O)c2nc(C)oc2NCc2ccccc2)cc1	0%	2µM*
COc1ccc(N2CCN(c3csc4ccccc4c3=O)CC2)cc1	/	0%
CCCCN1C(=O)c2[nH]nc(-c3ccccc3O)c2C1c1cc(Br)c(O)c(OC)c1 (stereo not drawn)	/	56µM*
O=C(O)c1cccc(NC(=S)NC(=O)c2cccc(OCc3ccccc3)c2)c1	0%	25µM*
Cc1nc(C)c(-c2ccc(SCC(=O)Nc3cccc(C)c3C)nn2)s1	/	0%
Cc1ccccc1NC(=O)c1c(C)[nH]c(=S)c(C#N)c1-c1ccco1	-9%	-15%
SMILES	SARS PLpro yeast	Sm TGR inh
Cc1cc(=O)n(Cc2ccccc2)c(O)c1C#N	5%	?
Oc1cccc(/C=N/c2c(-c3ccco3)nc3ccccn23)c1	-6%	35µM*
CCN(CC)CCCN=Cc1c(O)n(CCc2ccc(F)cc2)c(=O)[nH]c1=O	6%	8%
Cn1ncc2cc(NC(=S)NC(=O)c3ccccc3)ccc21	3%	18µM*
O=C1N(c2ccccc2)C[C@@H]2C[C@@H](c3cccs3)N3CCC[C@@]123	1%	16µM*
COc1cc(-c2nc3sccn3c2Nc2c(C)cccc2C)ccc1O	/	1.1µM*
O=C(CCN1CCCCC1)c1ccc2c(c1)OCCO2	-47%	0%
O=C(Nc1cccc(Cl)c1)C1CCCN(c2nn3cc(-c4ccc(F)cc4)nc3s2)C1 (stereo not drawn)	/	1%
CCC(Sc1nc2nccnc2c(=O)n1Cc1ccc(F)cc1)C(=O)NC1CCCCC1 (stereo not drawn)	/	0%
CCCCN(CC)CCCNC(=O)c1ccc2c(c1)NC(=O)CN2C	/	22µM*
COc1ccccc1C(=O)NCCn1cc(SCc2ccc(C)cc2)c2ccccc21	/	-7%
C/C=C/C=C\C(=O)Nc1cccc(C2=NOC3(C2)C[C@H](C(N)=O)N(C(=O)CC#N)C3)c1 (stereo partly drawn)	1%	2µM*
COc1ccc(CC(=O)Nc2sc3c(c2C(N)=O)CCCC3)cc1	0%	-15%
Cc1ccc2cccc(NC(=O)C(F)(F)F)c2n1	0%	-2%
CC(C)=CCC/C(C)=C/CC/C(C)=N/O	2%	-7%
O=C1/C(=C\c2ccc(-c3ccccc3Cl)o2)SC(=S)N1CC1CCCO1 (stereo not drawn)	-4%	-29%
Fc1ccc(CNc2ncnc3c2c(-c2ccccc2)cn3-c2ccccc2)cc1	/	-3%
CCOC(=O)c1sc(N2C(=O)c3oc4ccccc4c(=O)c3C2c2ccc(C(C)(C)C)cc2)nc1C (stereo not drawn)	/	3%
CSc1cccc(NC(=O)Cn2c(=O)n(Cc3ccccc3)c(=O)c3sc4ccccc4c32)c1	/	6%
N/C(=N/OC(=O)c1cccc([N+](=O)[O-])c1)c1cccc([N+](=O)[O-])c1	0%	/
Oc1c(Br)cc(Br)cc1CNc1cccc2cccnc12	1%	1.8µM*
COc1ccc(C(=O)Sc2nncc3ccccc23)cc1	-2%	20µM*
CCn1c(=O)c2cc(C(=O)NCCc3ccc(OC)c(OC)c3)sc2c2ccccc21	/	-2%
CC(C)CN(CCCNC(=O)CN1N=C(c2ccccc2)CCC1=O)CC(C)C	/	6%
COCCn1c(C)c(C)c(S(=O)(=O)c2ccccc2)c1N	-1%	1µM*
SMILES	SARS PLpro yeast	Sm TGR inh
COc1ccc(N2CSC3=C(C#N)C(c4ccc(OC)c(OC)c4)CC(=O)N3C2)c(OC)c1 (stereo not drawn)	9%	7.9µM*
Cc1ccc2nc(N3CCN(C(=O)C4COc5ccccc5O4)CC3)sc2c1 (stereo not drawn)	/	10%
Cc1ccc(-c2c(C(=O)N3CCN(c4cccc(C)c4C)CC3)oc(=O)c3ccccc23)cc1	/	13%
COC(=O)Nc1ccc(S(=O)(=O)N2CCCCC2C(=O)NCc2ccco2)cc1 (stereo not drawn)	-17%	-9%
COc1ccccc1N1CCN(C(=O)CSc2n[nH]c(-c3ccccc3Cl)n2)CC1	/	1%
CCOC(=O)c1sc(N2C(=O)C(O)=C(C(=O)c3ccco3)C2c2ccco2)nc1C (stereo not drawn)	-2%	25µM*
CCN(CC)c1ccc(NC(=O)CCS(=O)(=O)c2cc3c(cc2Cl)NC(=O)CO3)c(C)c1	/	0%
C(#Cc1ccccc1)C[N+]1(CC#Cc2ccccc2)CCCC1	-9%	-19%
CCOc1ccc(NC(=O)C2CCN(c3nnc(-n4c(C)ccc4C)s3)CC2)cc1	/	-22%
C=CCn1c(O)c(C(C)=NCCc2ccccc2)c(=O)[nH]c1=O	18%	-10%
